According to PubChem BioAssay (NCATS):
Results filed as inconclusive are left out. Unmarked numbers belong to inactive results. Calls of active or inactive are those of the source. Calls come from the whole dose curve; as a rule, active = well fitted cell-killing curve with a large enough effect; inconclusive = small, poorly fitted or top-dose-only effect, or effect the other way; inactive = no such curve, though single readings can be large or run the other way.

Legend:
[1] = Quantitative High-Throughput drug screen in 47 multiple myeloma cell lines against the NCATS MIPE library collection: MM1R_ATCC cell viability assay (AID 1918981); note: nearly all actives have a fitted effect of over 35% in size
Outline: (§1)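 ATP-based luminescence (CellTiter-Glo, 5 min RT incubation) quantified surviving cells following two days' treatment with MIPE 4.0 agents at 37 °C, 5% CO2.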

[2] = Quantitative High-Throughput drug screen in 47 multiple myeloma cell lines against the NCATS MIPE library collection: LP1_DSMZ cell viability assay (AID 1918982); note: nearly all actives have a fitted effect of over 35% in size
Outline: as §1

[3] = Quantitative High-Throughput drug screen in 47 multiple myeloma cell lines against the NCATS MIPE library collection: KMS28PE_JCRB cell viability assay (AID 1918983); note: nearly all actives have a fitted effect of over 35% in size
Outline: as §1

[4] = Quantitative High-Throughput drug screen in 47 multiple myeloma cell lines against the NCATS MIPE library collection: L363_DSMZ cell viability assay (AID 1918984); note: nearly all actives have a fitted effect of over 40% in size
Outline: as §1

[5] = Quantitative High-Throughput drug screen in 47 multiple myeloma cell lines against the NCATS MIPE library collection: KMS34_JCRB cell viability assay (AID 1918985); note: nearly all actives have a fitted effect of over 40% in size
Outline: as §1

[6] = Quantitative High-Throughput drug screen in 47 multiple myeloma cell lines against the NCATS MIPE library collection: OCIMY7_PLB cell viability assay (AID 1918987); conditions: OCI-MY7 myeloma viability, CellTiter-Glo ATP, 48 h; viability (% of DMSO): at 45.8 µM (top of the series); note: nearly all actives have a fitted effect of over 65% in size
Outline: as §1

[7] = Quantitative High-Throughput drug screen in 47 multiple myeloma cell lines against the NCATS MIPE library collection: OCIMY5_PLB cell viability assay (AID 1918988); note: nearly all actives have a fitted effect of over 65% in size
Outline: as §1

[8] = Quantitative High-Throughput drug screen in 47 multiple myeloma cell lines against the NCATS MIPE library collection: OPM1_PLB cell viability assay (AID 1918989); note: nearly all actives have a fitted effect of over 40% in size
Outline: as §1

[9] = Quantitative High-Throughput drug screen in 47 multiple myeloma cell lines against the NCATS MIPE library collection: XG6_PLB cell viability assay (AID 1919865); note: nearly all actives have a fitted effect of over 40% in size
Outline: as §1

[10] = Quantitative High-Throughput drug screen in 47 multiple myeloma cell lines against the NCATS MIPE library collection: XG1_PLB cell viability assay (AID 1919866); note: nearly all actives have a fitted effect of over 35% in size
Outline: as §1

[11] = Quantitative High-Throughput drug screen in 47 multiple myeloma cell lines against the NCATS MIPE library collection: PE2_PLB cell viability assay (AID 1919869); note: nearly all actives have a fitted effect of over 35% in size
Outline: as §1

[12] = Quantitative High-Throughput drug screen in 47 multiple myeloma cell lines against the NCATS MIPE library collection: PCM6_Riken cell viability assay (AID 1919870); note: nearly all actives have a fitted effect of over 30% in size
Outline: as §1

[13] = Quantitative High-Throughput drug screen in 47 multiple myeloma cell lines against the NCATS MIPE library collection: RPMI8226_ATCC cell viability assay (AID 1919871); note: nearly all actives have a fitted effect of over 30% in size
Outline: as §1

[14] = Quantitative High-Throughput drug screen in 47 multiple myeloma cell lines against the NCATS MIPE library collection: OPM2_DSMZ cell viability assay (AID 1919872); note: nearly all actives have a fitted effect of over 30% in size
Outline: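 Primary qHTS used for cherry-picking: cells at 500/well, library compounds for 48 h (37C, 5% CO2), luminescent ATP assay.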

[15] = Quantitative High-Throughput drug screen in 47 multiple myeloma cell lines against the NCATS MIPE library collection: KMS11_JCRBsus cell viability assay (AID 1919873); note: nearly all actives have a fitted effect of over 50% in size
Outline: as §1

[16] = Quantitative High-Throughput drug screen in 47 multiple myeloma cell lines against the NCATS MIPE library collection: KMS28BM_JCRB cell viability assay (AID 1919874); note: nearly all actives have a fitted effect of over 35% in size
Outline: as §1

[17] = Quantitative High-Throughput drug screen in 47 multiple myeloma cell lines against the NCATS MIPE library collection: SKMM1_PLB cell viability assay (AID 1919863); conditions: SKMM1 myeloma viability, CellTiter-Glo ATP, 48 h; viability: active compounds read low; note: nearly all actives have a fitted effect of over 35% in size
Outline: as §1

[18] = Quantitative High-Throughput drug screen in 47 multiple myeloma cell lines against the NCATS MIPE library collection: UTMC2_PLB cell viability assay (AID 1919868); conditions: CellTiter-Glo ATP luminescence, 48 h; viability (% of DMSO control): at 45.8 µM (top of the series); note: nearly all actives have a fitted effect of over 55% in size
Outline: as §1

[19] = Quantitative High-Throughput drug screen in 47 multiple myeloma cell lines against the NCATS MIPE library collection: U266_ATCC cell viability assay (AID 1919864); note: nearly all actives have a fitted effect of over 35% in size
Outline: as §1

[20] = Quantitative High-Throughput drug screen in 47 multiple myeloma cell lines against the NCATS MIPE library collection: VP6_DJ cell viability assay (AID 1919867); note: nearly all actives have a fitted effect of over 40% in size
Outline: as §1
Potency is the fitted concentration of half-maximal effect.

SMILES | Potency [1] | Potency [2] | Potency [3] | Potency [4] | Potency [5] | Potency [6] | Potency [7] | Potency [8] | Potency [9] | Potency [10] | Potency [11] | Potency [12] | Potency [13] | Potency [14] | Potency [15] | Potency [16] | Potency [17] | Potency [18] | Potency [19] | Potency [20]
CN1[C@H]2CC(OC(=O)[C@@H](CO)c3ccccc3)C[C@H]1[C@H]1O[C@H]12 (stereo partly drawn) | inactive | inactive | inactive | inactive | inactive | inactive | inactive | inactive | inactive | inactive | inactive | inactive | inactive | inactive | inactive | inactive |  |  |  | 
N#CNC(=NCCCCCCOc1ccc(Cl)cc1)Nc1ccncc1 | 9.3 nM (active) | 18.7 nM (active) | 132 nM (active) | 662 nM (active) | 14.8 nM (active) | inactive | 7.4 nM (active) | 3 nM (active) | 18700 nM (active) | inactive |  | 1 nM (active) | 41.8 nM (active) |  | 2.6 nM (active) | 105 nM (active) | 16.6 nM (active) | inactive |  | 
NC[C@H]1O[C@H](O[C@H]2[C@@H](O)[C@@H](O[C@H]3O[C@H](CO)[C@@H](O)[C@H](N)[C@@H]3O)[C@H](N)C[C@@H]2N)[C@H](N)C[C@H]1O | inactive | inactive | inactive | inactive | inactive |  | inactive |  | inactive | inactive | inactive | inactive |  | inactive |  |  |  |  | inactive | inactive
COc1cccc2c1C(=O)c1c(O)c3c(c(O)c1C2=O)C[C@@](O)(C(=O)CO)C[C@@H]3O[C@H]1C[C@H](N)[C@@H](O)[C@H](C)O1 | 118 nM (active) | 1870 nM (active) | 526 nM (active) | 1870 nM (active) | 743 nM (active) | 2090 nM (active) |  | 743 nM (active) | 148 nM (active) | 526 nM (active) | 148 nM (active) | 209 nM (active) | 935 nM (active) | 2090 nM (active) | 935 nM (active) | 418 nM (active) | 935 nM (active) | 118 nM (active) | 1320 nM (active) | 935 nM (active)
CCNC(=O)Nc1ccc(-c2nc3c(c(N4CCOC[C@H]4C)n2)CCN(C2COC2)C3)cc1 | 1050 nM (active) | 37.2 nM (active) | 833 nM (active) | 209 nM (active) | 1050 nM (active) |  | 1660 nM (active) | 1180 nM (active) | 935 nM (active) | 526 nM (active) | 1180 nM (active) | 1320 nM (active) | 743 nM (active) | 1660 nM (active) | 296 nM (active) | 526 nM (active) | 935 nM (active) | 1180 nM (active) | 6620 nM (active) | 1050 nM (active)
